Source: PubChem BioAssay (National Center for Advancing Translational Sciences (NCATS))
An excerpt weighted towards active compounds, which were near 1.2% of everything screened.
Tb PFK inh-1: inhibitors of T. brucei phosphofructokinase | O15648 | T. brucei PFK, ADP-Glo luminescence | Potency, µM (doses to about 57.5 µM), for the others: at the top dose activity, negative = inhibition, usual class: inhibitors | 0.17% of 330,000 active | AID 485367;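 further: potency means the concentration at half of the fitted maximal effect; 0% = uninhibited 1x PFK enzyme wells and -100% = no-enzyme wells; nearly all actives have a fitted effect of over 60% in size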
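In TEA buffer at pH 8.0 with 5 mM MgCl2, enzyme (1.25 nM) converted F6P (0.5 mM) and ATP (0.1 mM) for 45 min at room temperature. ADP product was read by luciferase luminescence.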
TSG101-PTAP inh: blocks PTAP/TSG101 interaction to inhibit HIV-1 budding. Q99816. Fluorescence polarization, FITC-PTAP peptide / Tsg101 binding. Potency, µM (series often up to 115 µM), inactives show at the highest dose activity change, negative = inhibition, most hits filed as inhibitors. 340,000 tested, under 10 active. AID 493005; active means well fitted inhibition curve with a large enough effect in the main read-out, with a control signal flat, not every such curve was filed as active; inconclusive means small, poorly fitted or top-dose-only effect, or effect the other way, or a change in a side signal; inactive means no such curve, though single readings can be large or run the other way; further: potency means the concentration at half of the fitted maximal effect; % of control where 0% means no effect
Target sequence (Q99816 whole entry, looked up): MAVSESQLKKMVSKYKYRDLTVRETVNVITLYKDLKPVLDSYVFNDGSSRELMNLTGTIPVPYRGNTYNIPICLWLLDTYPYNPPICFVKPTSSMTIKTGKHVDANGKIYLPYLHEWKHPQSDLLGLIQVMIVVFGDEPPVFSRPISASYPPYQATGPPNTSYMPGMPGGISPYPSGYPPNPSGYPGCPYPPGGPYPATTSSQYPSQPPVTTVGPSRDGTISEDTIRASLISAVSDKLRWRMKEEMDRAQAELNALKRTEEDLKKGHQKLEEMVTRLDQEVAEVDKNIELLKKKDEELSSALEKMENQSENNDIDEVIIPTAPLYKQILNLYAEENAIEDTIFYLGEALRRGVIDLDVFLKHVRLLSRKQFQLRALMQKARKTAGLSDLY
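Steps: Tsg101 binding domain dispensed (10 uM final), compounds pinned in DMSO, FITC-labeled PTAP-motif peptide added (50 nM final); after 20 min binding at room temperature, polarization measured.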
KCNH2 3.1 inh: blocks the human KCNH2 3.1 channel isoform; 0.95% of 340,000 active; activity change, % (tested at about 1.8 µM); U2OS KCNH2 3.1, thallium flux FluxOr; stronger effect = lower value;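 active means maximum activity change below -70%; inconclusive means maximum activity change from -70% to -50%; inactive means maximum activity change above -50%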;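 further: thallium influx rate constant from kinetic fluorescence after stimulation buffer; on the % scale 0 is the no-effect control and ±100 the full control effect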
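Thallium flux via FluxOr fluorescence (Red40 quencher, 45 min loading) in U2OS cells virally expressing the KCNH2 3.1 isoform (1.77 x 10^8 /mL virus, overnight at 37 C). Rate constants from 2-min kinetic reads post-stimulation, normalised to positive and negative controls.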
KCNH2 WT inh: blocks the wildtype human KCNH2 potassium channel | U2OS, BacMam KCNH2, thallium flux FluxOr; stronger effect = lower value | Q12809 | activity change, % at 1.84 µM | 0.37% of 340,000 active;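 active means maximum activity change below -70%; inconclusive means maximum activity change between -70% and -50%; inactive means maximum activity change above -50%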; further: on the % scale 0 is the no-effect control and ±100 the full control effect
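U2OS cells transduced with wild-type KCNH2 virus are loaded with FluxOr dye for 45 min, and thallium flux is measured in kinetic reads before and after stimulation buffer. Rate constants are normalized to DMSO controls.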
TbPFK ATP: Tb phosphofructokinase inhibition, orthogonal luminescence; shares compounds with Tb PFK inh-1; Potency, µM (highest dose often 57.5 µM), without a hit: at the top dose inhibition; 47% of 1,100 active; Tb PFK enzyme, ATP depletion, Kinase-Glo Plus luminescence; calls by dose curve; further: potency means the concentration at half of the fitted maximal effect; nearly all actives have a fitted effect of over 60% in size
Tb PFK inh-2: T. brucei PFK enzyme inhibition, hit validation. shares compounds with Tb PFK inh-1. purified T. brucei PFK, ADP-Glo luminescence, 45 min. Potency, µM (top dose mostly 57.5 µM), for the others: at the highest dose activity change, negative = inhibition, usual class: inhibitors. 41% of 1,100 active. AID 504637;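 further: potency means the concentration at half of the fitted maximal effect; plate controls were full PFK enzyme control for no effect and no enzyme control for full effect; nearly all actives have a fitted effect of over 60% in size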
Starred values were filed as active, the others as inactive; ? = inconclusive; . = no result shown. Unless noted, the call rests on the fitted dose curve; in most records, active means well fitted inhibition curve with a large enough effect; inconclusive means small, poorly fitted or top-dose-only effect, or effect the other way; inactive means flat fitted curve, though single readings scatter.

SMILES | Tb PFK inh-1 | TSG101-PTAP inh | KCNH2 3.1 inh | KCNH2 WT inh | TbPFK ATP | Tb PFK inh-2
Cc1cccc([N+](=O)[O-])c1 | 0% | -3% | -7 | 1 | . | .
Nc1nc(SCc2ccc(Cl)c(Cl)c2)n[nH]1 | 13µM* | 0% | . | 2 | 9.5µM* | 13µM*
CN1C(=O)C(=Cc2ccc(N3CCOCC3)o2)C(=O)N(C)C1=S | 0% | 51% | 22 | 6 | . | .
COC(=O)C1=C(c2ccc(OC(F)(F)F)cc2)C[C@@H]2CC[C@H]1N2C(=O)NCCOc1ccccc1Cl | -4% | -8% | -8 | -31 | . | .
CSc1nc(C)c(Br)c(N2CC2)n1 | . | -7% | -14 | 0 | . | .
CC(=O)c1ccc(NC(=O)N2CCN(c3cccc(Cl)c3)CC2)cc1 | 21µM* | 1% | -16 | 5 | 21µM* | ?
O=C(Nc1ccc(Cl)c(Cl)c1)c1ccco1 | -4% | 0% | 4 | -1 | . | .
COc1ccc(CN2CC=C(c3ccc(F)cc3)CC2)cc1Br | -7% | 2% | -139* | 11 | . | .
CC(Cc1ccccc1)NCc1ccccc1O (configuration not stated) | -8% | -2% | 11 | 3 | . | .
C=C(C)[C@@H]1[C@H]2OC(=O)[C@H]1[C@]1(O)C[C@H]3O[C@]34C(=O)O[C@H]2[C@]14C | . | 1% | 3 | -6 | . | .
O=S(=O)(Nc1ccccc1)c1cccc2nsnc12 | ? | -1% | -5 | -3 | ? | ?
O=C(Nc1cccc(C(F)(F)F)c1)OC1CN2CCC1CC2 (configuration not stated) | -4% | -4% | -5 | 41 | . | .
NC(=O)c1c(NC(=O)c2ccc(S(=O)(=O)N(CCCl)CCCl)cc2)sc2c1CCCCC2 | -4% | 0% | 1 | -2 | . | .
CN(c1ccccc1)c1ccc(/C=C/[N+](=O)[O-])cc1 | ? | -4% | -47 | -14 | 17µM* | 24µM*
O=C(CSc1nc(-c2ccc(F)cc2)nc2c1Cc1ccccc1O2)Nc1cccc(C(=O)O)c1 | ? | -9% | 4 | -6 | ? | ?
O=C1C(=O)N(c2ccccc2)P(=O)(N(CCCl)CCCl)N1c1ccccc1 | . | -3% | -2 | -5 | . | .
O=C1NC(c2cc3ccccc3nc2Cl)Nc2ccccc21 (configuration not stated) | -5% | -3% | 31 | -25 | . | .
O=C1NC(c2ccc(Cl)c([N+](=O)[O-])c2)Nc2ccccc21 (configuration not stated) | 21µM* | -5% | -8 | 7 | 24µM* | 13µM*
c1cc2c(cc1N1CCCCC1)C1CC2CCN1 (configuration not stated) | . | -2% | -11 | 3 | . | .
CCN(CC)c1ccc(SS(=O)(=O)O)cc1 | 19µM* | -1% | -6 | 13 | 11µM* | 12µM*
NS(=O)(=O)c1ccc(NC(=S)N2CCN(c3cccc(Cl)c3)CC2)cc1 | ? | -1% | 3 | -8 | 11µM* | 15µM*
Cc1ccc(OCCOc2cccc(C=C3C(=O)NC(=O)NC3=O)c2)c(C)c1 | 3% | -1% | -11 | -9 | . | .
COC(=O)C1=C(c2ccc(C(C)=O)cc2)C[C@@H]2CC[C@H]1N2C(=O)NCCOc1ccccc1Cl | 7% | -3% | 22 | 0 | . | .
O=C1C(=O)c2ccccc2-c2ccccc21 | 6% | 1% | -13 | 4 | . | .
COc1ccc(N2CCN(C(=O)CSc3nnc(CNc4ccccc4)o3)CC2)cc1 | ? | -5% | -2 | -10 | 19µM* | 30µM*
SMILES | Tb PFK inh-1 | TSG101-PTAP inh | KCNH2 3.1 inh | KCNH2 WT inh | TbPFK ATP | Tb PFK inh-2
BrCC(Br)C1CCC(Br)C(Br)C1 (configuration not stated) | 0% | 1% | 9 | 0 | . | .
COc1ccc(C(=O)C2CN(C)CC2c2ccc(Cl)cc2)cc1 (configuration not stated) | 0% | 0% | -13 | 61 | . | .
O=C1NC(=Nc2ccccc2)S/C1=C\C=C\c1ccco1 | 7.6µM* | -1% | 0 | 19 | ? | ?
COc1ccccc1NS(=O)(=O)c1cccc(-n2c(O)c(C=Nc3ccccc3C(=O)O)c3ccccc3c2=O)c1 | ? | 0% | -11 | -11 | -29% | ?
Cc1cc(OCC(=O)NC(Cc2ccc(Cl)cc2)C(=O)O)c2c3c(c(=O)oc2c1)CCC3 (configuration not stated) | -2% | -3% | 0 | -1 | . | .
CCN1/C(=C/C=C/c2oc3ccc(-c4ccccc4)cc3[n+]2CC)Oc2ccc(-c3ccccc3)cc21 | ? | ? | -160* | -96* | -27% | ?
COCCNC(=O)CN1C(=O)C(C)N=C(c2ccccc2)c2cc(Cl)ccc21 (configuration not stated) | 4% | -4% | 8 | -1 | . | .
CC1(C)CC2CCC(O)C2C(CCO)N1 (configuration not stated) | . | -1% | 2 | 3 | . | .
O=C(/C=C/c1ccco1)NCc1ccco1 | ? | -2% | 3 | 1 | 21µM* | ?
Cc1cc(NC(=O)COC(=O)c2c(C)nn(Cc3ccccc3)c2C)no1 | 4% | 2% | -3 | -8 | . | .
CCOc1cc(C2C(C#N)=C(N)Oc3c2c(=O)oc2ccccc32)ccc1OC(=O)c1cccs1 (configuration not stated) | 5% | 1% | -1 | 10 | . | .
Cc1cccc(C#N)c1 | -1% | 0% | 14 | -3 | . | .
CC1N=C(c2ccccc2)c2cc(Br)ccc2NC1=O (configuration not stated) | -6% | -6% | 11 | 6 | . | .
CC(NC(=O)c1ccco1)C(=O)N1CCN(c2cccc(C(F)(F)F)c2)CC1 (configuration not stated) | ? | -5% | -1 | 1 | 14% | -10%
COc1ccc(-c2nn(CCC#N)cc2C(=O)NCc2ccccc2)cc1OC | 1% | -5% | -8 | -1 | . | .
O=C(/C=C/c1ccc(OCCCF)cc1)NCc1cccc(Cl)c1 | ? | -1% | -12 | -4 | ? | ?
Fc1ccccc1CN1Cc2ccccc2-n2nncc2C1 | . | . | 0 | 6 | . | .
Cc1ccc(-c2c[n+](Cc3ccc(Cl)c(Cl)c3)c3n2CCC3)cc1 | 6µM* | -2% | -2 | 2 | 4.8µM* | 13µM*
O=C(CSc1ccsc1[N+](=O)[O-])Nc1cc(F)ccc1F | ? | -2% | 9 | -3 | 6.7µM* | ?
CC(C)(C)c1cc(C(=S)N2CCN(CCO)CC2)cc(C(C)(C)C)c1O | 30µM* | 3% | 1 | -11 | 12µM* | 24µM*
COC(=O)C1=C(c2ccc3ccccc3c2)C[C@@H]2CC[C@H]1N2C(=O)NCc1ccco1 | -19% | -4% | -15 | -2 | . | .
O=c1[nH]oc2c1CCNC2 | -2% | -1% | -19 | -8 | . | .
